Assay outcomes (PubChem)
PRMT1 FP inh = PRMT1 (human) inhibition, primary screen; 370,000 compounds, 1.3% hits; AID 652257; Q99873; recombinant PRMT1, activity-based probe fluorescence polarization; inhibition, % at 2.79 µM;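 active = inhibition above about 21% made by adding two undisclosed values, limit read from the data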
MBD2 inh = inhibitors of human MBD2 binding to methylated oligonucleotide | TR-FRET | 370,000 compounds, 0.31% hits | Q9UBB5 | inhibition, % at 4.4 µM | AID 686964; in the data active = inhibition above about 13%
Target sequence (Q9UBB5 whole entry, looked up): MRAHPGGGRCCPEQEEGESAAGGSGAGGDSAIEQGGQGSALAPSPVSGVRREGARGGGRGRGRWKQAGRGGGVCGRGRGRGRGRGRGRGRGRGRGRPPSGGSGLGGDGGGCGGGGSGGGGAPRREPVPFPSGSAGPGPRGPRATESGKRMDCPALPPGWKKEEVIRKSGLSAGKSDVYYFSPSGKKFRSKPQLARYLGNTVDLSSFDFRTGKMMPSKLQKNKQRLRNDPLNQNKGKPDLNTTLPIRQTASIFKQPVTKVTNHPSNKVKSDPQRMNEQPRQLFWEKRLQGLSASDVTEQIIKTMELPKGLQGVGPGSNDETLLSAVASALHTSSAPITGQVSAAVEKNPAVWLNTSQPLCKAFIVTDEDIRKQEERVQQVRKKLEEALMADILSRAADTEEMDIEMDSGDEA
ABHD5-PLIN5 inh = inhibitors of human ABHD5-perilipin-5 interaction; Q00G26+Q8WTS1; Split G. princeps luciferase complementation, luminescence, 4 h; inhibition, % at 4 µM; 360,000 compounds, 0.78% hits; AID 602281;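 active = inhibition above the mean inhibition across every tested compound plus 3 SD, cut at about 22% in these data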;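 also: 0% = DMSO only wells and the 100% control is not disclosed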
UHRF1 MBD2 ctr = blocks human UHRF1 binding to methylated DNA | Q96T88 | UHRF1 binding to methylated oligo, TR-FRET | inhibition, % at 4.4 µM | 370,000 compounds, 0.75% hits | AID 687016;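 also: UHRF1 SRA domain binding a hemimethylated CpG hairpin DNA probe; 0% = median of test compound wells and 100% = reference inhibitor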
rCAG RNA binder = r(CAG) repeat RNA binding. inhibition, % at 3 µM. AID 651821. 370,000 compounds, 1.3% hits. TO-PRO-1 dye displacement fluorescence;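 active = inhibition above the plate cutoff, the mean of all test compounds on that plate plus 3 SD, cut at about 35% in these data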;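 also: 0% = DMSO alone and 100% = 100 µM mitoxantrone as full dye displacement; higher means more dye released from RNA so lower well fluorescence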
LEDGF integ inh = blocks HIV-1 LEDGF/p75-dependent DNA integration; inhibition, % at 3.7 µM; 370,000 compounds, 0.64% hits; AID 743269; TR-FRET IN-LEDGF/p75 DNA integration, Eu/Cy5;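 active = inhibition above the screen-wide mean plus 3 SD, cut at about 13% in these data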;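 also: signal is the Cy5 over europium emission ratio at 671 and 618 nm; 0% = plate median of compound wells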
UHRF1 DNA bind = inhibits human UHRF1 binding to methylated oligonucleotide, MBD2 counter-screen | inhibition, % at 4.4 µM | shares compounds with MBD2 inh | 1,000 compounds, 25% hits | TR-FRET;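 also: UHRF1 SRA domain binding a labeled hemimethylated CpG hairpin DNA; 0% = vehicle only and 100% = reference inhibitor with vehicle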
MBD2 DBD conf = MBD2-DBD methyl-DNA binding inhibition, TR-FRET confirmation | shares compounds with MBD2 inh | TR-FRET MBD2-DBD binding to methylated oligonucleotide | inhibition, % at 4.4 µM | 1,000 compounds, 26% hits | AID 720531; in the data active = inhibition above about 14%
* hit, by the source's call; / = not tested or not shown. Sampled rows, rich in hits. Any-hit rate of the full collection: about 4.1%. Rule as the data show it, unless noted: active = inhibition above about 21%; inactive = the rest.

SMILES	PRMT1 FP inh	MBD2 inh	ABHD5-PLIN5 inh	UHRF1 MBD2 ctr	rCAG RNA binder	LEDGF integ inh	UHRF1 DNA bind	MBD2 DBD conf
CCOC(=O)[C@]12CCCCC/C=C\1N(CCc1ccc(Cl)cc1)C(=O)[C@H]2CC(=O)NCc1cccs1	-2	-3	/	-2	9	-2	/	/
Cc1ccccc1CC1(CO)CCCN(C(=O)CCN2CCCO2)C1 (centres undefined)	-8	16*	-6	2	-2	5	4	3
COC(=O)c1ccsc1NS(C)(=O)=O	6	11	/	3	1	-8	/	/
Cn1cc(Br)c(C(=O)Nc2c(F)c(F)c(F)c(F)c2F)n1	1	4	0	3	4	-6	/	/
COC(=O)C1=C(C)N(Cc2cccc(C(F)(F)F)c2)C(=NCc2cc(OC)c(OC)c(OC)c2)NC1c1ccccc1 (centres undefined)	-2	-1	/	0	8	3	/	/
CC1(C)Cc2nc(NC3CCCCC3)c(C#N)cc2CO1	2	4	-1	-3	-6	-3	/	/
CC(C)(N[C@@H](Cc1ccccc1)C(=O)NCC(c1ccccc1)c1ccccc1)C(=O)NC1CCCCC1	0	2	/	-1	/	1	/	/
CCC(=O)Nc1ccc(N2CCOCC2)c(S(=O)(=O)Nc2ccc(OC)cc2)c1	-2	-1	0	1	1	-2	/	/
Clc1ccc2c(c1)-c1ccccc1C1=NCCN12	2	22*	1	-3	7	-5	2	42*
O=C(Nc1ccc(F)cc1)OCc1cn(Cc2ccccc2C(F)(F)F)nn1	1	-2	/	4	-1	-2	/	/
O=C(Nc1cccnc1)C1(c2ccccc2)CCCC1	6	16*	10	23*	-2	3	6	2
C/C(=N\NC(=O)C1CCCN(S(=O)(=O)c2ccccc2)C1)c1ccccn1 (centres undefined)	1	16*	-4	-2	4	-2	6	7
Cc1c[nH]c2cccc(-c3c(Cl)cccc3Cl)c12	8	5	/	3	7	-3	/	/
COc1cccc(C=C2SC(=S)NC2=O)c1	3	-2	-10	4	6	0	/	/
O=S(=O)(NCCCCNS(=O)(=O)c1ccc(F)cc1)c1ccc(F)cc1	1	-3	1	0	-1	3	/	/
C#CCOCCOCCOCCNc1nc(N2CCN(C(=O)[C@H](CO)n3cc([C@@H](N)C(C)C)nn3)CC2)nc(N2CCN(C(=O)[C@H](CO)n3cc([C@@H](N)C(C)C)nn3)CC2)n1	6	15*	0	22*	-3	5	11	6
CN(C(=O)c1cccs1)c1ccccc1C(=O)O	2	16*	0	32*	2	12	8	4
COc1ccc(-c2oc3ncnc(NCCCN(C)C)c3c2-c2ccc(OC)cc2)cc1	-1	15*	10	5	14	2	14	10
COc1ccc(/C=C(\NC(=O)c2ccco2)C(=O)NCCc2nc3ccccc3[nH]2)cc1	7	0	-2	3	1	-9	/	/
CCN(CC)S(=O)(=O)c1ccc(N2CCOCC2)c(NC(=O)c2nn(C)c(=O)c3ccccc23)c1	4	14*	-10	0	1	-7	7	5
COc1ccccc1CCNC(=O)CSc1nc(=O)[nH]c2c1CCC2	0	23*	5	0	-2	-3	4	4
CCCCn1c(NC(=O)c2ccccc2)c(C#N)c2nc3ccccc3nc21	5	24*	-49	18	15	6	-1	17*
Cc1cc2[nH]c3c(c[n+](C)c4ccccc34)c2cc1C	0	83*	5	51*	22	5	60*	88*
CCCCNC(=O)Cn1c(-c2ccc(OC)cc2)noc1=O	1	14*	-2	13	-2	-4	-1	2
Cc1onc(-c2c(Cl)cccc2Cl)c1C(=O)NCCc1ccc(S(N)(=O)=O)cc1	0	14*	-2	32*	1	3	1	5
SMILES	PRMT1 FP inh	MBD2 inh	ABHD5-PLIN5 inh	UHRF1 MBD2 ctr	rCAG RNA binder	LEDGF integ inh	UHRF1 DNA bind	MBD2 DBD conf
O=C(O)CC(NC(=O)c1cccc(F)c1)c1ccc(OC2CCCC2)cc1 (centres undefined)	1	5	-2	0	10	-4	/	/
CCOC(=O)[C@]12CCCCC/C=C\1N(CCc1ccc(Cl)cc1)C(=O)[C@H]2CC(=O)NCc1cccc(C(F)(F)F)c1	1	-4	/	-4	3	-3	/	/
NS(=O)(=O)c1ccc(-c2c(-c3ccccc3)sc3ccccc23)cc1	3	14*	-1	22*	16	2	10	4
O=C(/C=C/c1ccc(O)cc1)c1ccccc1	-1	0	16	-2	2	6	/	/
c1ccc(Oc2ncnc3ccccc23)cc1	6	21*	-4	0	2	-6	2	2
COC(=O)[C@]12C[C@H](CC(=O)NCCCCc3ccccc3)C(=O)N(Cc3ccccc3)C1=C[C@H](C(C)C)O[C@@H]2C1CC1	-1	-2	/	2	8	6	/	/
COc1ccc2c(c1)c(/C=N/Nc1ccc(C(=O)O)cc1)c(C)n2C	5	15*	-1	0	7	7	7	2
CC1(C(=O)NS(=O)(=O)c2ccccc2)CCN1C(=O)CCc1ccc(Cl)cc1Cl (centres undefined)	5	-4	-1	3	27	2	/	/
CC(C)(C)Nc1scc(-c2ccccc2)[n+]1-c1ccccc1	-3	18*	0	5	-4	0	8	3
CC1CCCN(CCCNC(=O)c2ccc3c(c2)N(Cc2ccc(F)cc2)C(=O)c2ccccc2S3=O)C1 (centres undefined)	0	17*	0	-1	-4	0	7	3
CCCCN(C)C(=O)c1oc(=O)c2ccccc2c1-c1ccc(C)cc1	1	4	/	-2	-3	-1	/	/
COc1cc(C2C(C(=O)OC(C)C)=C(C)Nc3[nH]c(=O)[nH]c(=O)c32)ccc1O (centres undefined)	0	0	-5	-2	4	-1	/	/
